Source: PubChem BioAssay (several laboratories)
PrPC TRFRET = cell surface PrPC inhibition, primary TR-FRET screen; P04156; 370,000 compounds, 0.43% hits; inhibition, % at 13.8 µM; TR-FRET read-out; in the data active = inhibition above about 24%; also: 0% = median of the test wells and 100% = reference compound wells
BJeLR viability = kills HRASV12-expressing BJeLR cells; BJeLR (HRASV12) viability, CellTiter-Glo ATP luminescence, 48 h; inhibition, % (test concentration not listed); 300,000 compounds, 0.17% hits; in the data active = inhibition above about 50%; inconclusive = no clear call, values can overlap the other calls
PfHsp40 yeast = rescue of PfHsp40-mediated yeast toxicity; S. cerevisiae expressing PfHsp40, growth rescue, ATP luminescence; growth rescue, % at 12.5 µM; 340,000 compounds, 0.68% hits; in the data active = growth rescue above about 28%, passing the limit was not always enough; inconclusive = no clear call, values can overlap the other calls;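 also: yeast W303a lacking pdr1 and pdr3 grown in galactose medium; growth measured after three days at 30 °C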
PrP 5UTR inh = inhibition of PrP 5' UTR reporter expression; cell-based PrP 5' UTR mRNA reporter, plate reader; inhibition, % (concentration not given with the values); 340,000 compounds, 0.35% hits; AID 488862; in the data active = inhibition above about 52%; also: 0 = median of the neutral control wells
PriA SSB inh = K. pneumoniae PriA-SSBct interaction inhibition | AlphaScreen SSBct-PriA binding, biotinylated peptide | inhibition, % at 33 µM | 430,000 compounds, 0.6% hits | AID 1272365; in the data active = inhibition mostly above about 37%, no sharp cut-off; inactive = mostly below about 20%;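 also: plate controls were negative control peptide for no effect and reference peptide for full effect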
RecA splice inh = blocks M. tuberculosis RecA intein splicing; cell-free RecA intein splicing, fluorescence; 290,000 compounds, 0.75% hits; P9WHJ3; inhibition, % (no concentration beside the values); in the data active = inhibition above about 30%; inconclusive = no clear call, values can overlap the other calls;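 also: 0% = vehicle wells and 100% = reference inhibitor control wells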
The depositor's hits bear a star; ? = inconclusive; . = not tested or not shown; ! = a repeat was not active. The list is not random: actives were taken first. Their share in the collection is about 1.9%.

SMILES	PrPC TRFRET	BJeLR viability	PfHsp40 yeast	PrP 5UTR inh	PriA SSB inh	RecA splice inh
O=C(Nc1nc(-c2ccccn2)cs1)C1COc2ccccc2O1 (stereo not drawn)	16	.	0	0	71*	.
O=C(Nc1cccc([N+](=O)[O-])c1)C(=O)Nc1ccc2c(c1)OCO2	.	.	.	.	2	.
Cc1ccc(-n2ccc(-c3nn(-c4ccccc4)ccc3=O)n2)cc1	4	0	-1	-16	5	1
Cc1cc(N2CCN(CCOc3cccc4ccccc34)CC2)n2ncc(-c3ccccc3)c2n1	.	.	.	.	-23	.
CCc1cccc2sc(N(Cc3ccncc3)C(=O)c3ccc(C#N)cc3)nc12	.	.	.	.	0	.
O=C(NC(=S)N1CCc2ccccc21)c1ccc(Br)o1	-1	9	36*	-18	8	13
CC(=O)Nc1ccc(SCCCC(=O)NCCN2CCOCC2)nn1	.	.	.	.	-5	.
CCOC(=O)/C(C#N)=C1/SC(C)C(=O)N1c1ccc(Br)cc1 (stereo not drawn)	6	-8	-1	-21	-5	32*
COc1cccc(OCCn2cccc2/C=C2/C(=N)N3OC(C)=CC3=NC2=O)c1	-2	1	0	-8	-5	-2
COc1ccc(-c2c(C#Cc3ccc(N(C)C)cc3)c3ccccc3n2C)cc1	0	.	0	-12	78*	.
Cc1ccc(Nc2ccc(N)cc2S(=O)(=O)O)cc1	-8	-1	8	-36	-19	2
COc1cc2c(cc1OC)C(c1ccccc1)NCC2 (stereo not drawn)	6	-3	2	-16	-2	-1
CCN(c1ccccc1)S(=O)(=O)c1ccc(C(=O)N(CCCN(C)C)c2nc3c(C)cccc3s2)cc1	-15	5	0	-26	36*!	6
O=C(C1COc2ccccc2O1)N(CC(F)(F)F)C1CCOCC1 (stereo not drawn)	.	.	.	.	0	.
CCN1CCCc2cc(CN(CCN3CCOCC3)C(=S)Nc3cccc(Cl)c3)ccc21	0	-5	0	-17	52*	6
Cn1nc2c(c1NC(=O)C1CCCN(S(=O)(=O)c3ccc(Cl)s3)C1)CCC2 (stereo not drawn)	.	.	.	.	-9	.
Cc1ccc(C(=O)Nc2scc(-c3ccccc3)c2C(=O)O)cc1	-1	-10	119*	-20	0	4
CCC(NC(=S)NCc1ccc(F)cc1)c1ccc(C(C)C)cc1 (stereo not drawn)	7	1	472*	-23	0	6
CC(C)C(C(=O)Nc1ccc(S(N)(=O)=O)cc1)N1C(=O)C2C3C=CC(C3)C2C1=O (stereo not drawn)	.	.	.	.	-16	.
Oc1ccc(C=Nc2ccc3ncccc3c2)c(O)c1	.	0	.	.	.	53*
COc1cc2c(c(OC)c1OC)-c1ccc(O)c(=O)cc1[C@@H](N)CC2	-3	.	352*	-13	-2	.
CCOc1ccc(NC(=O)C(=O)NCC2(CO)CC2)cc1	.	.	.	.	-14	.
CC(=O)O[C@H]1CC[C@@]2(C)C(CCC3C2CC[C@]2(C)OC(=O)CCC32)C1 (stereo partly drawn)	7	-3	0	-31	-9	8
O=C(NC1CCC(Oc2ccccn2)CC1)c1ccsc1 (stereo not drawn)	.	.	.	.	0	.
CCOC(=O)c1c(NC(=O)COC(=O)c2ncc(Cl)c(Cl)c2Cl)sc(C(=O)N(C)C)c1C	.	-3	0	-2	-6	38*
SMILES	PrPC TRFRET	BJeLR viability	PfHsp40 yeast	PrP 5UTR inh	PriA SSB inh	RecA splice inh
O=[N+]([O-])c1cc(-c2nnc(Nc3ccc(O)cc3)c3ccccc23)ccc1N1CCOCC1	-4	-1	0	12	-7	32*
CCSc1ccccc1C(=O)Nc1cccc2c1C(=O)NC2=O	.	.	.	.	-6	.
CO[C@@H](CNS(=O)(=O)c1ccc2c(c1)CCO2)c1ccccc1Cl	.	.	.	.	-15	.
CS(=O)(=O)c1ccc(CC(=O)Nc2nc(-c3ccccn3)cs2)cc1	.	.	.	.	75*	.
CCOC(=O)c1c(N)sc2c1CCC(CC)C2 (stereo not drawn)	-2	0	3	-16	-1	-3
CC(=O)c1ccc2c(c1)C1C(Cl)C(Sc3ccccc3[N+](=O)[O-])CC1C(C(=O)O)N2 (stereo not drawn)	-5	.	2	-12	46*	.
CN(C)S(=O)(=O)c1ccc2c(c1)nc(CCC(=O)NCc1ccc(Cl)cc1)n2C	8	-1	45*	13	-5	-3
COc1ccccc1NC(=O)NCCC(O)c1cccc2ccccc12 (stereo not drawn)	.	.	.	.	19	.
Cn1cnc(Sc2ncnc3nc[nH]c23)c1[N+](=O)[O-]	6	54*	-1	-23	2	-4
O=C(CSc1cccc2cccnc12)Nc1cc(C(=O)O)cc(C(=O)O)c1	-2	-4	-1	-1	75*	-4
Cc1nn(-c2ccccc2)c2c1C(c1ccc([N+](=O)[O-])cc1)C(C#N)=C(N)O2 (stereo not drawn)	-14	7	2	-15	28	-2
Clc1ccc2[nH]c(-c3ccccc3)cc2c1	14	-2	65*	-108	-41	-5
O=C(Nc1ccc(-c2ccc3nnc(-c4ccncc4)n3n2)cc1)c1cccc([N+](=O)[O-])c1	.	.	.	.	-5	.
COc1cc([N+](=O)[O-])cc(C=NNC(=O)Cn2nccc2C)c1O	.	.	.	.	6	.
C=CC(n1cncn1)C(O)(c1ccccc1)c1ccccc1 (stereo not drawn)	-3	8	146*	-20	-9	1
CCOc1ccccc1Nc1nc(-c2sc(NC(=O)c3ccc([N+](=O)[O-])cc3)nc2C)cs1	.	78*	.	.	.	3
Cc1nn(Cc2ccc(Cl)cc2)c(Cl)c1C=NNC(=O)c1cccnc1	.	.	.	.	1	.
Cc1ccc(C(=O)Nc2nc(-c3ccccn3)cs2)o1	6	7	1	25	18	1
Cc1ccc(N2C(=O)c3cccc4c([N+](=O)[O-])ccc(c34)C2=O)c2cccnc12	-2	52*	3	37	-5	-4
O=C(CSc1nc2ccccc2c(=O)n1Cc1ccco1)N1CCCCCC1	-7	16	-1	-7	-17	6
NC(=NOS(=O)(=O)c1ccccc1)c1ccncc1	.	.	.	.	-10	.
O=C(c1c[nH]c2ccccc12)N1Cc2cnc(N3CCOCC3)nc2C1	.	.	.	.	-10	.
Cc1ccc2[nH]c3nc(NN)nnc3c2c1	-23	-6	-1	-12	90*	-5
CCCC[N+]12C3C[C@H](C4[C@H](O)[C@]5(C[C@@H]41)c1ccccc1N(C)[C@@H]35)[C@H](CC)[C@H]2O (stereo partly drawn)	-16	16	0	-21	49*	-3
Cc1cc(C(=O)CSc2ccc(F)cc2)cc(C)c1OC(=S)N(C)C	7	-2	3	68*	-20	4
SMILES	PrPC TRFRET	BJeLR viability	PfHsp40 yeast	PrP 5UTR inh	PriA SSB inh	RecA splice inh
Cc1cccc(Oc2nc(-c3ccncc3)nc3ccccc23)c1	1	-3	15	-10	-9	4
O=C(CSc1c(-c2ccccc2)[nH]c2ccccc12)N1CCc2ccccc21	.	.	.	.	-20	.
Cc1c(C(=O)Oc2cccc3ccccc23)cnn1-c1ccccc1	3	3	34*	-3	-15	5
COc1ccc2cnn(-c3ccccc3)c(=O)c2c1OC	-2	-7	66*	-22	-4	-1
CC(=NNC(=O)c1cccc2ccccc12)c1ccccn1	.	.	.	.	66*	.
O=[N+]([O-])c1ccc(Cl)c2cccnc12	-4	13	0	-18	-3	.
COc1ccc(CCC(=O)NC2CC(O)C(CO)C2)cc1 (stereo not drawn)	.	.	.	.	-14	.
Cn1cnc([N+](=O)[O-])c1Sc1ncnc2nc[nH]c12	-3	69*	1	1	-1	5
O=C(COc1ccc([N+](=O)[O-])cc1)Nc1nc(-c2ccccn2)cs1	0	3	271*	-5	31	-2
O=C(Nc1ccccc1)Nc1nc(C(=O)NCCc2c[nH]c3ccccc23)cs1	.	.	.	.	41*	.
CC(C)c1ccc2c(c1)CC[C@H]1[C@](C)(CN)CCC[C@]21C	3	.	1	-37	10	.
CCOC(=O)c1nnc(-c2ccccc2)nc1Oc1ccccc1Cl	1	3	1	-5	-7	45*
Nc1nc(-c2ccc(Oc3ccccc3)cc2)cs1	1	3	185*	-71	7	1
